# From PubChem BioAssay
# The list is not random: actives were taken first. Their share in the collection is about 1.3%.
# SRC1 inh: SRC1 coactivator transcriptional activity inhibitors, primary screen, cell-based, luminescence; Nuclear receptor coactivator 1 (Homo sapiens), Q15788; HEK293 GAL4-SRC1 luciferase reporter; 0.12% of 360,000 active; inhibition, % at 3.6 µM; AID 588354, 2011;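 active means inhibition above the campaign mean plus 3 SD, with each screening campaign given its own cutoff, cut at about 60% in these data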;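 further: 0% = DMSO treated cells and 100% = gossypol at 36 µM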
# COUP-TFII inh: NR2F2 transcriptional activity inhibitors, primary screen, cell-based, luciferase reporter, HEK293T, luminescence; HEK293T NGFI-A luciferase reporter; inhibition, % at 8.6 µM; 0.7% of 370,000 active;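 active means inhibition above a per-plate cutoff, mean inhibition of test wells between control levels plus 3 SD, cut at about 38% in these data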;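 further: cells cotransfected with COUP-TFII expression vector driving the NGFI-A reporter; 0% = median of COUP-TF2 test wells and 100% = reporter-only cells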
# SRC3 inh: SRC3 coactivator transcriptional activity inhibitors, primary screen, cell-based, luminescence | Nuclear receptor coactivator 3 (Homo sapiens), Q9Y6Q9 | HEK293 GAL4-SRC3 luciferase reporter | inhibition, % at 3.6 µM | 0.17% of 360,000 active;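 active means inhibition above a per-campaign cutoff, the mean of all compounds plus 3 SD, cut at about 60% in these data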;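 further: 0% = DMSO-treated cells and 100% = gossypol-treated cells at 36 µM; higher means less SRC3-driven luciferase light from the GAL4 reporter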
# Target sequence (Q9Y6Q9 whole entry, looked up, the tested form may be a part): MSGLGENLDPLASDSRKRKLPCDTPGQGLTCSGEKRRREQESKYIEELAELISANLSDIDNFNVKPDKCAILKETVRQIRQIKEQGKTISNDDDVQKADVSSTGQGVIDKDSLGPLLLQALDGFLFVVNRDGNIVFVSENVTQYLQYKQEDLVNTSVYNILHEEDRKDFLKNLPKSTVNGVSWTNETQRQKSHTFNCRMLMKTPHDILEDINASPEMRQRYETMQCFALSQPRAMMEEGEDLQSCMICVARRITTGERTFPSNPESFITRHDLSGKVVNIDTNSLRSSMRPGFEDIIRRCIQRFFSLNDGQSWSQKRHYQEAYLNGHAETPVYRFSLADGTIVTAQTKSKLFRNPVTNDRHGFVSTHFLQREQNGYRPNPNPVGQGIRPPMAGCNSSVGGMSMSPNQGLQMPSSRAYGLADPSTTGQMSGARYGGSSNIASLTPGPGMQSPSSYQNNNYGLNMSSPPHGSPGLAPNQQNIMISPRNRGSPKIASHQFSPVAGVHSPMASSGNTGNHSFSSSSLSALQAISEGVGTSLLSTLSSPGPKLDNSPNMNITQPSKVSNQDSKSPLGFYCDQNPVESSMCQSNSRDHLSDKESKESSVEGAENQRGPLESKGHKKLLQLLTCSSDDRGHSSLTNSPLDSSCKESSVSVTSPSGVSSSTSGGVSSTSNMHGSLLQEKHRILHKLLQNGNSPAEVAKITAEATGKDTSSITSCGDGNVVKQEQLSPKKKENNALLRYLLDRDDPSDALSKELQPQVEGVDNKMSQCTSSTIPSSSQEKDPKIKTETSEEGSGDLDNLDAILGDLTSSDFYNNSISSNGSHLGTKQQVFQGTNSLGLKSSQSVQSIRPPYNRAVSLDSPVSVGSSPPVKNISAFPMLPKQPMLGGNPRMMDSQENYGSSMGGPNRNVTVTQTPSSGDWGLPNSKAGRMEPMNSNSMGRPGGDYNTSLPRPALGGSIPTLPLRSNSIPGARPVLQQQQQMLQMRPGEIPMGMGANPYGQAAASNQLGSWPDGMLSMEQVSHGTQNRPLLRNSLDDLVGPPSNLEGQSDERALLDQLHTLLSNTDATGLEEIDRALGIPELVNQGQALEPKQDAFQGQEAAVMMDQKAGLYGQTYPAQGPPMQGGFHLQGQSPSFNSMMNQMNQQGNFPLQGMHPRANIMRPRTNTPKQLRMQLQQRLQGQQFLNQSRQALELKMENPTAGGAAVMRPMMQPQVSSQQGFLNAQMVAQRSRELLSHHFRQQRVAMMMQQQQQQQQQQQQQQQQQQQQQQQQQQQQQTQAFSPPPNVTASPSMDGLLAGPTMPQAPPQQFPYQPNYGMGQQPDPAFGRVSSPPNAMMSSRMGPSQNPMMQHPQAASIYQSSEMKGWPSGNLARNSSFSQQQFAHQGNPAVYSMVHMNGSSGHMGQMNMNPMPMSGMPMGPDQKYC
# Gli-Sufu antag: Gli-Sufu pathway antagonists, primary screen, luciferase luminescence, Sufu-KO-LIGHT cells, uHTS; inhibition, % at 5 µM; AID 588413, 2011; Sufu-KO-LIGHT fibroblasts, Gli luciferase reporter luminescence; 0.74% of 340,000 active;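 active means inhibition above about 55%, limit read from the data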;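 further: 0% = DMSO-treated cells and 100% = wells with medium but no cells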
# SRC2 inh: inhibition of GAL4-SRC2 driven luciferase reporter, primary screen, SRC2 inhibitor project, cell-based, luminescence; Nuclear receptor coactivator 2 (Homo sapiens), Q15596; HEK293 GAL4-SRC2 luciferase reporter; inhibition, % at 9 µM; 0.17% of 370,000 active;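 active means inhibition above the mean inhibition of all tested compounds plus 3 SD, set per campaign, cut at about 52% in these data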;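 further: 0% = DMSO treated cells and 100% = cells given Gossypol at 36 µM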
# LRH-1 inv ag: LRH-1 (NR5A2) inverse agonists, primary screen, cell-based, luminescence, HEK293T, StAR-luciferase reporter; LRH-1 transfected, 24 h; Nuclear receptor subfamily 5 group A member 2 (Homo sapiens), O00482; inhibition, % at 3.6 µM; 0.13% of 360,000 active;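 active means inhibition above the mean inhibition of all tested compounds plus 3 SD, cut at about 73% in these data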;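 further: 0% = DMSO wells and 100% = reporter-only cells lacking LRH-1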
# Gli-Sufu confirm: Gli-SUFU pathway antagonists, confirmation, single concentration, luciferase luminescence, Sufu-KO-LIGHT cells; AID 602428, 2012; Gli luciferase reporter; shares compounds with Gli-Sufu antag; inhibition, % at 5 µM; 40% of 2,500 active;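 active means mean inhibition at 5 µM reaching about 45%, limit read from the data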;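 further: plate controls were DMSO-treated cells for no effect and wells lacking cells for full effect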
# Gli cytotox: cytotoxicity in Sufu-KO-LIGHT cells, confirmation, cytotoxicity control for Gli-SUFU antagonist project, cell-based, ATP luminescence, single concentration | shares compounds with Gli-Sufu antag | cytotoxicity, % at 5 µM | 32% of 2,500 active | AID 651994, 2013;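 active means mean cytotoxicity at 5 µM above about 25%, limit read from the data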;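 further: cells exposed to compound overnight for roughly 16 to 18 hours; plate controls were DMSO wells with cells for no effect and medium without cells for full effect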
# Wnt3a counter: Wnt3a reporter signal inhibition, confirmation, counter-screen for Gli-SUFU antagonist project, Wnt-LIGHT cells, luminescence, single concentration; shares compounds with Gli-Sufu antag; Wnt3a-driven luciferase reporter; inhibition, % at 6.25 µM; 20% of 2,500 active; AID 651995, 2013;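 active means mean inhibition above about 25%, limit read from the data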
# Gal4-VP16 ctr: Gal4-VP16 luciferase reporter inhibitors, counter-screen for COUP-TFII antagonist project, cell-based, luminescence, HEK293; inhibition, % at 8.5 µM; 25% of 2,500 active; shares compounds with COUP-TFII inh; in the data active means inhibition above about 13%
# NR2F2 inh conf: NR2F2 transcriptional activity inhibitors, confirmation, cell-based, luciferase reporter, HEK293, triplicate; 45% of 2,500 active; inhibition, % at 8.5 µM; shares compounds with COUP-TFII inh; HEK293 NGFI-A luciferase reporter, luminescence; AID 687008, 2013;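 active means mean inhibition over three repeats above a set limit taken from the earlier primary screen, cut at about 38% in these data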;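 further: 100% = cells given the luciferase reporter alone without the COUP-TF2 vector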
# * = called active by the depositor; x = no result given.
SMILES,SRC1 inh,COUP-TFII inh,SRC3 inh,Gli-Sufu antag,SRC2 inh,LRH-1 inv ag,Gli-Sufu confirm,Gli cytotox,Wnt3a counter,others
CC(C)(C)c1ccc(S(=O)(=O)N2CCC(C(=O)NCC3COCCO3)CC2)cc1 (stereo not drawn),x,-6,x,x,4,x,x,x,x,
COc1ccc(C(=O)C(CN2CCOCC2)c2ccccc2)cc1F (stereo not drawn),16,-22,24,55,37,-14,17,1,19,
Cc1nn(-c2ccc(NC(=O)c3ccncc3)cc2)c(C)c1Cl,23,67*,-10,56*,8,29,45*,16,24,Gal4-VP16 ctr=-6;NR2F2 inh conf=58*
CN(C)c1ccc(C(=O)NC2CCCCN(Cc3cccc(Cl)c3)C2=O)cc1 (stereo not drawn),x,-16,x,x,-35,x,x,x,x,
C[n+]1ccccc1/C=C1\Sc2ccccc2N1CCO,-2,1,14,21,18,-11,x,x,x,
CCOC(=O)c1c(S(=O)(=O)NCC2CCN(Cc3cccc(F)c3)CC2)c(C)n(C)c1C,4,0,8,18,-4,2,x,x,x,
Cc1ccc(OC(=O)CCC(=O)Nc2ccc(C)c(C)c2)cc1,3,-11,10,6,12,6,x,x,x,
CCOC(=O)N1CCC(NC(=O)C2CCCN(Cc3nc(-c4cccc(Cl)c4)oc3C)C2)CC1 (stereo not drawn),13,48*,17,54,28,15,60*,34*,-9,Gal4-VP16 ctr=0;NR2F2 inh conf=29
O=C1OCCC1Sc1nnc(-c2ccc(Cl)cc2Cl)o1 (stereo not drawn),12,28,37,53,29,3,67*,12,78*,
CC1CCC(C(C)C)C(OC(=O)Cn2c(-c3ccccc3)[n+](C)c3ccccc32)C1 (stereo not drawn),58,57*,79*,87*,39,75*,89*,38*,38*,Gal4-VP16 ctr=14*;NR2F2 inh conf=38*
CC(C)OC(=O)N(C)C[C@H]1OCc2cn(nn2)CCCC(=O)N([C@@H](C)CO)C[C@@H]1C,x,4,x,x,12,x,x,x,x,
Cc1ccc(NC(=O)CSc2ccc3c(c2)OCCO3)c(O)c1,-3,39*,31,73*,18,45,69*,43*,51*,Gal4-VP16 ctr=4;NR2F2 inh conf=37
COC(=O)N1C[C@H](OCc2cn(-c3cc(Cl)cc(Cl)c3)nn2)[C@H](OCc2cn(-c3cc(Cl)cc(Cl)c3)nn2)C[C@@H]1c1ccccc1Br,x,-3,x,x,-16,x,x,x,x,
Cc1ccc(C)c(NC(=O)c2nc(Cl)ccc2Cl)c1,-3,3,-31,-22,-44,-16,x,x,x,
CCC[C@H]1[C@@H](OC(=O)NC(CC)CC)CC[C@@]23CCCN2C(=O)CCC[C@@H]13,x,-2,x,x,x,x,x,x,x,
O=C(CSCc1ccc(Cl)cc1Cl)Nc1ccccc1C(=O)Nc1ccc(C(=O)O)cc1,9,9,9,54,-33,-18,21,8,5,
O=C(O)CCCC(=O)OCCCc1cc2ccccc2c(=O)o1,x,-8,x,x,3,x,x,x,x,
CC[n+]1c(/C=C(\C)Nc2ccccc2)sc2ccccc21,-1,5,-8,11,4,-11,x,x,x,
O[C@@H]1CN(Cc2ccc(-n3cccn3)cc2)CC[C@H]1N1CCN(c2ccccc2F)CC1,7,49*,-9,59*,10,27,46*,27*,-15,Gal4-VP16 ctr=9;NR2F2 inh conf=36
COc1ccc(Nc2nc(N3CCCCC3)c3ccccc3n2)cc1,12,38*,5,58*,13,10,49*,39*,-24,Gal4-VP16 ctr=-1;NR2F2 inh conf=10
CC(C)C[C@H]1COc2cccc(N3CCOCC3)c2S(=O)(=O)N1,x,11,x,x,16,x,x,x,x,
CCOC(=O)C1(Cc2ccc(OC)cc2)CCN(C(=O)c2sc(C)nc2C)CC1,5,-4,6,17,31,-2,x,x,x,
CCOc1ccc(-n2c(COc3ccccc3)nnc2SCC(=O)Nc2ccc3c(c2)OCCO3)cc1,x,-3,x,x,21,x,x,x,x,
CCc1cc(C(=O)N2CCCC(N3CCN(c4cccc(C(F)(F)F)c4)CC3)C2)n(C)n1 (stereo not drawn),13,24,27,55*,16,6,30,17,-29,
CCn1c(/C=C/Nc2ccccc2)[n+](CC)c2cc(Cl)c(Cl)cc21,7,-9,11,66*,4,21,61*,18,8,
SMILES,SRC1 inh,COUP-TFII inh,SRC3 inh,Gli-Sufu antag,SRC2 inh,LRH-1 inv ag,Gli-Sufu confirm,Gli cytotox,Wnt3a counter,others
CCc1ccc(-c2nc(CSCC(=O)NCc3ccco3)c(C)o2)cc1,38,77*,45,84*,80*,38,88*,-2,46*,Gal4-VP16 ctr=8;NR2F2 inh conf=20
O=C(NCC(c1ccccc1)c1ccccc1)[C@H](Cc1ccccc1)NC1(C(=O)NC2CCCCC2)CCCC1,x,27,x,x,x,x,x,x,x,
COc1ccc(NS(=O)(=O)c2ccc(-c3cnc(C4CC4)o3)cc2)cc1OC,26,56*,23,72*,31,67,71*,59*,29*,Gal4-VP16 ctr=1;NR2F2 inh conf=50*
CCN(CC)S(=O)(=O)c1ccc(C)c(NC(=S)N2CCN(C/C=C/c3ccccc3)CC2)c1,12,43*,23,66*,12,17,39,31*,-8,Gal4-VP16 ctr=-10;NR2F2 inh conf=24
Cc1cc2c(nc1C)CCCN2S(=O)(=O)c1ccccc1,x,2,x,x,-36,x,x,x,x,
NC(=O)c1ccc(N=Nc2c(-c3ccccc3)[nH]n(-c3ccccc3)c2=O)cc1,x,-10,x,x,15,x,x,x,x,
CCN(CC)S(=O)(=O)c1cccc(C(=O)N/N=C/c2ccc(O)c(O)c2O)c1,-3,5,2,1,-6,-7,x,x,x,
Cc1cccc(C)c1-n1nnnc1C1c2ccccc2OCC(=O)N1Cc1ccc(F)cc1 (stereo not drawn),x,2,x,x,16,x,x,x,x,
